Source: PubChem (several laboratories)
Only some compounds are listed: those with a hit (about 6.6% of all), similar ones and a draw of the others.
FBA Mtb inh: Mtb fructose-bisphosphate aldolase inhibition; P9WQA3; purified M. tuberculosis FBA, fluorescence read-out; inhibition, % at 1 µM; actives 2.3% (n = 360,000); AID 588726; in the data active means inhibition above about 27%;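 further: 0% = vehicle and 100% = reference inhibitor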
Target sequence (P9WQA3 whole entry, looked up): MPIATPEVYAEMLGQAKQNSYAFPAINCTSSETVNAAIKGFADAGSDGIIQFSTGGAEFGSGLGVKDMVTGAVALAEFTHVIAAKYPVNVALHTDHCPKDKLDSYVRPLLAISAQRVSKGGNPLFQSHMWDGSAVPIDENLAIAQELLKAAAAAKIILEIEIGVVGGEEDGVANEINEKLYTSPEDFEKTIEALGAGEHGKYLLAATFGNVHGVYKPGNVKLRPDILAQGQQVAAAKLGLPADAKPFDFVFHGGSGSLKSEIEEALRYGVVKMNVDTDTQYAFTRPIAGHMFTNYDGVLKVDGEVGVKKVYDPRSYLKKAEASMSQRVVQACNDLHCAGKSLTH
BoNT A protease: blocks Botulinum neurotoxin A light chain protease; multiplex microsphere protease substrate cleavage, flow cytometry; inhibition, % at 10 µM; actives 0.17% (n = 360,000); further: plate controls were buffer without enzyme for full effect and enzyme alone for no effect
GDH-TPI inh: inhibits GDH-TPI coupling enzymes, artifact for Mtb FBA screen | inhibition, % at 4.8 µM | AID 588335 | actives 1.2% (n = 360,000) | GDH-TPI coupled enzyme counterscreen, NADH absorbance; in the data active means inhibition above about 30%;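 further: 0% = DMSO wells and 100% = wells lacking the enzyme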
Anthrax LF inh2: inhibitors of Bacillus anthracis lethal factor protease | P15917 | multiplex microsphere protease cleavage assay, LF | inhibition, % at 10 µM | actives 0.12% (n = 360,000) | AID 588501; further: plate controls were buffer without enzyme for full effect and enzyme alone for no effect
BoNT F protease: BoNT F light chain protease inhibition. AID 588497. Multiplex microsphere protease cleavage assay, flow cytometry. inhibition, % at 10 µM. actives 0.22% (n = 360,000); in the data active means inhibition above about 35%, passing the limit was not always enough; inconclusive means no clear call, values can overlap the other calls; further: plate controls were buffer without enzyme for full effect and enzyme alone for no effect
Autofluor counter: counter-screen for toxin protease inhibitors: compound fluorescence. compound autofluorescence counterscreen, microsphere flow cytometry; active compounds read high. actives 3.1% (n = 360,000). fluorescence intensity (concentration not given with the values); in the data active means fluorescence intensity above about 16000; inconclusive means no clear call, values can overlap the other calls
* hit, by the source's call; ? = inconclusive; nt = no result given; + = active, no number. Unless noted, no stated cut-off is given here; in the data, active means inhibition above about 30%; inconclusive means no clear call, values can overlap the other calls; inactive means below that.

SMILES	FBA Mtb inh	BoNT A protease	GDH-TPI inh	Anthrax LF inh2	BoNT F protease	Autofluor counter
COc1cccc(NS(=O)(=O)c2ccc(S(=O)(=O)N3CCOCC3)cc2)c1	1.6	-2.7	8.6	-2.1	-6.3	17066*
Cc1ccc(-c2nn(C)c(=O)c3ccccc23)cc1S(=O)(=O)N1CCOCC1	-0.6	-10.6	-0.6	-7.3	-13.3	25828*
O=C(c1cc(-c2ccco2)on1)N1CCN(C(c2ccccc2)c2ccccc2)CC1	0.2	4.2	-0.6	-5.9	2.0	21890*
Cc1ccc(Nc2nc(N)c([N+](=O)[O-])c(N3CCOCC3)n2)cc1C	-4.5	-0.3	21.3	-5.7	-16.3	6851
Fc1cccc(C2CCCCN2Cc2nc(C3CC3)no2)c1 (stereo unspecified)	0.0	0.2	-4.5	-1.5	1.2	4007
CC(OC(=O)c1cccnc1SCc1cc(=O)n2ccccc2n1)c1ccccn1 (stereo unspecified)	1.2	-3.0	21.8	-3.5	-5.0	16644*
Cc1cccc(NC(=O)CSc2nc(=O)n(CCCN3CCOCC3)c3c2CCCC3)c1	-2.5	nt	4.9	nt	nt	nt
COc1ccc(C(=O)/C=C/c2ccc(O)cc2)cc1	-1.9	-0.6	31.4*	-4.5	-1.7	5847
CCCCOc1ccc(OCCSc2nc3ccccc3n2CC(=O)O)cc1	-1.4	-1.0	-1.5	5.8	?	4100
COc1ccc(-c2noc(CSc3nc4ccccc4c(=O)n3-c3ccccc3)n2)cc1	-0.7	-3.6	-2.1	-1.6	-3.3	21618*
CS(=O)(=O)c1ccc(C(=O)OCc2nnc(-c3ccc(Cl)cc3)o2)cc1[N+](=O)[O-]	86.7*	-0.5	2.5	-2.7	-10.9	4328
Cc1nc(=S)c2ccccc2[nH]1	-4.7	0.7	30.6*	8.3	-1.4	2600
COc1ccc(CN2CCN(C)CC2)cc1OCc1ccccc1	0.0	1.7	-9.3	-0.1	0.7	20197*
COc1ccc(C(=O)Nc2nnc(-c3ccco3)s2)cc1	11.7	1.6	45.8*	2.2	6.2	11659
O=C(N/N=C/c1cc(Br)c(Br)o1)C(O)c1ccccc1 (stereo unspecified)	0.7	0.7	10.9	1.2	-1.8	1977
CCc1ccc(Nc2ncc3c(n2)CC(C)CC3=O)cc1 (stereo unspecified)	-0.7	-1.0	1.2	-2.8	-2.5	4530
CCSc1ccccc1C(=O)Nc1cccnc1	1.0	?	6.1	-1.3	-1.7	23629*
c1ccc(-c2ccc(-c3ccccn3)s2)nc1	+	3.9	28.7	5.7	-3.6	6168
Cc1c(NC(=O)c2ccc(=O)oc2)c(=O)n(-c2ccccc2)n1C	-0.9	-0.5	32.6*	-3.6	-12.9	2700
O=C(COc1ccccc1)N1CCNC1=O	-1.4	1.5	-3.9	-1.7	1.9	21620*
CCc1ccc(C(=O)COC(=O)C2CCN(c3ccc(C(F)(F)F)cn3)CC2)cc1	0.9	6.6	7.6	?	5.5	?
Cc1sc2nc(SCC(=O)OC(C)C)n(C)c(=O)c2c1C	0.2	-2.0	21.4	-10.8	-6.3	11032
Nc1nnc(SCC(=O)N2CCN(c3cccc(Cl)c3)CC2)n1-c1ccccc1	-4.9	-0.3	10.3	-2.6	-2.6	23616*
CC1(C(=O)NS(=O)(=O)c2cccc(F)c2)CCN1C(=O)CCc1ccccc1 (stereo unspecified)	-0.5	-0.3	2.2	1.8	3.3	3839
Cc1oc2c(c1C(=O)c1ccc(Cl)cc1)C(=O)C(=O)c1ccccc1-2	-3.2	30.1*	5.1	20.6	13.1	1961
SMILES	FBA Mtb inh	BoNT A protease	GDH-TPI inh	Anthrax LF inh2	BoNT F protease	Autofluor counter
FC(F)(F)c1cc(-c2ccccc2)nc(NCC2CCCO2)n1 (stereo unspecified)	-0.7	-0.2	3.3	-1.1	-8.0	4068
Fc1ccc(-c2csc(/C=C/c3ccc4c(c3)OCO4)n2)cc1	-0.6	-1.0	1.2	-1.7	-5.6	2901
COc1ccc(Nc2nc(NCCCN3CCOCC3)nc(N)c2[N+](=O)[O-])cc1	-1.9	-0.1	24.1	-4.5	-6.6	4618
CCn1c(-c2sc(-c3ccccc3)nc2C)n[nH]c1=S	6.0	-0.2	5.4	-11.9	4.2	4034
Cc1cccc(NC(=O)CN2C(=O)C3CC=CCC3C2=O)c1C (stereo unspecified)	8.1	0.6	1.8	-0.4	-3.4	2859
Cc1cc(C)nc(SCC(=O)c2ccc(O)cc2O)n1	-1.5	-0.6	50.5*	7.1	-5.2	6445
N#Cc1nc2ccccc2n1OCc1ccccc1	1.3	-0.6	1.8	-2.1	-13.2	3936
COC(=O)c1c(NC(=O)COC(=O)CNC(=O)c2cccc(OC(F)F)c2)sc(C)c1C	3.1	0.0	7.5	6.0	1.1	3948
O=C(Nc1ccccc1C(=O)N1CCCCC1)C1CCCCC1	3.1	-1.5	-3.7	0.0	-0.9	22702*
CC(NC(=O)C1=CC=CN2CCS(=O)(=O)N=C12)c1ccc(Cl)c(Cl)c1 (stereo unspecified)	15.9	-0.4	17.5	-1.9	-2.4	3859
Oc1ccccc1C(=S)N1CCCCCC1	4.2	2.3	-8.9	-8.0	1.2	19817*
CCOc1ccc(NC(=O)CN(C)C(=O)c2cc(C)on2)cc1OCC	-0.6	0.1	10.0	0.1	-3.5	5651
CCOC(=O)C1CN(S(=O)(=O)c2ccc(C)cc2)c2ccccc2O1 (stereo unspecified)	-0.5	-4.6	-3.7	3.3	-39.7	3505
O=C(CCC(=O)NC1CCCCCCC1)Nc1nnc(C(F)(F)F)s1	2.9	-1.2	7.7	-1.2	-6.5	8566
Cc1cccc(NC(=O)C(C)Sc2nc3ccccc3c(=O)n2CCCN2CCOCC2)c1 (stereo unspecified)	-1.1	-51.1	-5.6	-12.3	-62.8	18006*
O=C(Nc1ccccc1)c1ccc2nc(-c3ccco3)c(-c3ccco3)nc2c1	0.6	?	10.6	18.7	24.0	19000*
CC(C)(C)c1ccc(C(=O)Nn2c(CCC(=O)O)ccc2-c2cccs2)cc1	-1.1	-2.4	6.8	-1.4	-0.5	17160*
COCc1cc(=O)n2c(-c3ccc(C)cc3)n[nH]c2n1	10.2	0.5	15.8	-4.2	8.6	4295
COc1ccc(-n2nc(C)c3onc(C)c3c2=O)cc1	2.2	0.1	8.1	-9.6	0.1	6276
CC(C)n1c(=O)c2c(O)cc(=O)oc2c2ccccc21	0.3	?	25.4	-0.7	3.7	21712*
CCO[C@@H]1OC(C(=O)NC2CC2)=C[C@H](c2coc3ccccc3c2=O)[C@H]1CCCO	0.9	-0.8	-0.8	1.4	-5.0	3649
CCOC(=O)Nc1ccc2c(CN3CCC(C(=O)OC)CC3)cc(=O)oc2c1	20.9	-0.6	6.9	-3.7	-17.8	4046
